Here are results for 5 compounds from PubChem BioAssay.

The subject of assay [1] is Plasmodium falciparum Sir2 (PF13_0152, Sir2A). The assay can be described thus: pfSir2 binders on small-molecule microarrays, primary screen, biochemical, small-molecule microarray, 635 nm fluorescence (AID 1098).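 Further: score merges spot fluorescence intensity with its signal-to-noise ratio.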 To be noted: small-molecule microarray binding, fluorescence 635 nm; higher = more signal.
Assay [2] is described as follows: small-molecule microarray binders of probe aDKK1, primary screen, biochemical, biotinylated probe, 635/667 nm fluorescence (AID 1099).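 Further: score merges 667nm spot fluorescence with signal to noise across triplicate slides.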 As to conditions: higher = more signal.
A short description of assay [3]: small-molecule microarray binders of probe aCHRDL2, primary screen, biochemical, biotinylated probe, 635/667 nm fluorescence (AID 1100). As to conditions: higher = more signal.
Assay [4] can be described thus: splicing luciferase reporter signal modulators, primary screen, spliceosome inhibition project, cell-based, HEK293, splice +/- reporter (AID 1101).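 Further: HEK293 cells carrying a splicing-competent luciferase reporter gene; test concentration not given here.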 As to conditions: luminescence, 24 h, higher = more signal, called active from +8 up or from −8 down. For orientation: A reporter such as luciferase makes a cellular process visible.
The target in assay [5] is Fibroblast growth factor 10 (Homo sapiens) (UniProt O15520). Description: FGF10 binders on small-molecule microarrays, primary screen, biochemical, small-molecule microarray, 635 nm fluorescence (AID 1102). To be noted: FGF10 binding, fluorescence 635 nm, higher = more signal.
Assay [6] concerns glycogen synthase kinase-3 (GSK3A per assay name; protocol says GSK3B). Description: GSK3 binders on small-molecule microarrays, primary screen, biochemical, small-molecule microarray, 635 nm fluorescence, GSK3A (AID 1103). Further: the record names both GSK3A and GSK3B. To be noted: small-molecule microarray binding, fluorescence 635 nm; higher = more signal.
The target of assay [7] is Epidermal growth factor receptor (Homo sapiens) (UniProt P00533). Description: EGFR binders on small-molecule microarrays, primary screen, biochemical, small-molecule microarray, 635 nm fluorescence (AID 1104).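 Further: score merges 667 nm emission intensity with spot signal to noise over triplicate slides.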 As to conditions: EGFR binding, higher = more signal.
Assay [8] concerns the target Follistatin-related protein 3 (Homo sapiens) (UniProt O95633). Description: FSTL3 binders on small-molecule microarrays, primary screen, biochemical, small-molecule microarray, 635 nm fluorescence (AID 1105).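 Further: score merges emission near 667 nm and signal to noise per printed spot across three slides.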 To be noted: FSTL3 binding, higher = more signal.
For assay [9], the target named is Dickkopf-related protein 1 (Homo sapiens) (UniProt O94907). Description: DKK1 binders on small-molecule microarrays, primary screen, biochemical, small-molecule microarray, 635 nm fluorescence scan (AID 1106).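 Further: score merges emission near 667 nm with signal to noise over three replicate slides.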 To be noted: DKK1 binding, higher = more signal.
Assay [10] relates to Inhibin beta A chain (activin A). The assay can be described thus: INHBA (activin A) binders on microarrays, primary screen, biochemical, small-molecule microarray, 635 nm fluorescence scan (AID 1107).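 Further: mouse activin A protein probed at 4.33 µg/mL on printed slides; score merges bound-protein fluorescence near 667 nm with spot signal-to-noise.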 As to conditions: small-molecule microarray binding, higher = more signal.
For assay [11], the system named is Human papillomavirus type 1a protein E7 (residues 44-93). Description: HPV1a E7 fragment binders on microarrays, primary screen, biochemical, small-molecule microarray, residues 44-93, 635 nm fluorescence (AID 1108).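 Further: E7 fragment applied at 1 µg/mL in TBST for 1 h at 4 C; score combines spot fluorescence with its signal to noise ratio.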 As to conditions: small-molecule microarray binding, fluorescence 635 nm; higher = more signal.
Assay [12] in a line: modulators of HCV replicon luciferase signal, primary screen, HCV replication inhibitor project, Huh7 cells, luciferase reporter (AID 1109).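 Further: huh7 hepatoma cells harbouring a luciferase neomycin HCV replicon reporter; luciferase luminescence as measure of HCV replicon replication; test concentration not given here.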 As to conditions: 48 h, higher = more signal.
Assay [13] concerns the target Left-right determination factor 2 (Homo sapiens) (UniProt O00292). The assay can be described thus: LEFTY2 binders on small-molecule microarrays, primary screen, biochemical, small-molecule microarray, 635 nm fluorescence scan (AID 1110). As to conditions: LEFTY2 binding, higher = more signal.
Assay [14] addresses Calmodulin-1 (Homo sapiens) (UniProt P0DP23). Description: CALM1 binders on microarrays, EGTA buffer, profiling panel, biochemical, small-molecule microarray, Cy5-labelled CALM1 (AID 1111).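 Further: labelled calmodulin applied in Tris saline Tween buffer holding calcium plus EGTA and DTT.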 To be noted: Cy5-CALM1 binding fluorescence, higher = more signal.
Assay [15] has the same target. Description: calcium-bound CALM1 binders on microarrays, profiling panel, artefact control for SMM control-protein annotation, biochemical, small-molecule microarray, Cy5-labelled CALM1, plus calcium (AID 1112).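 Further: score merges spot fluorescence with signal to noise from triplicate slides.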 To be noted: Cy5-CALM1 binding fluorescence, higher = more signal.
Assay [16] is described as follows: small-molecule microarray binders of probe aWnt5a, primary screen, biochemical, biotinylated probe, 635/667 nm fluorescence (AID 1113).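 Further: score merges 667 nm fluorescence intensity with signal-to-noise per printed feature.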 As to conditions: higher = more signal.
Assay [17] can be described thus: small-molecule microarray binders of probe aShh, primary screen, biochemical, biotinylated probe, 635/667 nm fluorescence (AID 1114).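 Further: probe is biotin-labelled aShh protein from a stem cell growth factor screen; measures binding of labelled protein to compounds printed on the slide; score merges feature fluorescence at 667 nm with signal-to-noise.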 To be noted: higher = more signal.
A short description of assay [18]: small-molecule microarray binders of probe aNog, primary screen, biochemical, biotinylated probe, 635/667 nm fluorescence (AID 1115).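 Further: probe is biotinylated aNog protein used at 0.15 µg/mL for 1 h at 4 C; z-score combines 667 nm fluorescence of each spot with its signal to noise.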 As to conditions: higher = more signal.
The target in assay [19] is Torsin-1A-interacting protein 1 (Homo sapiens) (UniProt Q5JTV8). Description: LAP1 binders from COS7 cell lysate, primary screen, small-molecule microarray, 635/667 nm fluorescence (AID 1116). To be noted: COS7-hLAP1 lysate binding, 635 nm fluorescence, higher = more signal.
In assay [20] the target is Alpha-bungarotoxin (Bungarus multicinctus) (UniProt P60615). The assay can be described thus: alpha-bungarotoxin binders on microarray, profiling panel, artefact control for SMM control protein annotation, biochemical, small-molecule microarray, Alexa647 label, 635/667 nm fluorescence (AID 1117). To be noted: alpha-BTX-A647 binding fluorescence, higher = more signal.

Molecules are shown by their SMILES. Activity calls are given as the source filed them.

Sequence of Epidermal growth factor receptor (Homo sapiens) (P00533 whole entry, looked up): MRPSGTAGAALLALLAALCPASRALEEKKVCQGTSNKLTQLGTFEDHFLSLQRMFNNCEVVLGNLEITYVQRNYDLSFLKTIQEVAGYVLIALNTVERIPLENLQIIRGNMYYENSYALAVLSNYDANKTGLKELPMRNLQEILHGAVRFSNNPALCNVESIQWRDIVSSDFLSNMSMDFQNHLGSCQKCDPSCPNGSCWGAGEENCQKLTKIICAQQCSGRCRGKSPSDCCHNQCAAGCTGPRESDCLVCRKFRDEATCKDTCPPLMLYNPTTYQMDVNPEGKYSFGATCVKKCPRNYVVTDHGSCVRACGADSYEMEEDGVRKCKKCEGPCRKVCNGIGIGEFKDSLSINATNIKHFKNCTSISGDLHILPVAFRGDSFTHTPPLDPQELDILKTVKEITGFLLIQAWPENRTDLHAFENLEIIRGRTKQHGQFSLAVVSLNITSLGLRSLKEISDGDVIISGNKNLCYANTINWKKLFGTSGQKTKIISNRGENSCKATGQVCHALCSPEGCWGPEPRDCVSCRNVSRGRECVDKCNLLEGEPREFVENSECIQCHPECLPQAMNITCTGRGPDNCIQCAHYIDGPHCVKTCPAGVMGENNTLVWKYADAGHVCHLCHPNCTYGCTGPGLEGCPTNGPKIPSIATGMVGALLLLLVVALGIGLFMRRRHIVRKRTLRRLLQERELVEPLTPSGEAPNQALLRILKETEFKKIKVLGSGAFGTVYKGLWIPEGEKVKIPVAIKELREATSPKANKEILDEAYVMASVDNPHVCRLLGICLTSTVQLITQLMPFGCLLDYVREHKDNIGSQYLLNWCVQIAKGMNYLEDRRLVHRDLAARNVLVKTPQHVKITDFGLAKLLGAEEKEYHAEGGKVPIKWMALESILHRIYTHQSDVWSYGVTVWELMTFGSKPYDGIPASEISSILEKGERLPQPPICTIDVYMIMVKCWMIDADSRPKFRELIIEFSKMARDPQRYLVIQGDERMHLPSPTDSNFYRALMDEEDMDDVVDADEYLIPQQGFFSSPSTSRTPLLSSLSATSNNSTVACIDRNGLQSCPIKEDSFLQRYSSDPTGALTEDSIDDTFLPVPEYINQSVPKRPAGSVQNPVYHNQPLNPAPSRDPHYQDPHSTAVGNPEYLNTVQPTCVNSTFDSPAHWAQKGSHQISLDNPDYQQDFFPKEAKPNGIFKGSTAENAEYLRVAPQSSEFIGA
Sequence of Dickkopf-related protein 1 (Homo sapiens) (O94907 whole entry, looked up): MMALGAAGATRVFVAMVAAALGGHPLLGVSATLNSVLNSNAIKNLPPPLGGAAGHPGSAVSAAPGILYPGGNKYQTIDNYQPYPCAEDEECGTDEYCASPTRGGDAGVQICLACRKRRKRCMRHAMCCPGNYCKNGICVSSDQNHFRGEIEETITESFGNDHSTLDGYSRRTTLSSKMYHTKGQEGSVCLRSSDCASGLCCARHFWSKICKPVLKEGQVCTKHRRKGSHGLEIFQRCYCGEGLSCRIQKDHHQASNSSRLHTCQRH
Sequence of Torsin-1A-interacting protein 1 (Homo sapiens) (Q5JTV8 whole entry, looked up): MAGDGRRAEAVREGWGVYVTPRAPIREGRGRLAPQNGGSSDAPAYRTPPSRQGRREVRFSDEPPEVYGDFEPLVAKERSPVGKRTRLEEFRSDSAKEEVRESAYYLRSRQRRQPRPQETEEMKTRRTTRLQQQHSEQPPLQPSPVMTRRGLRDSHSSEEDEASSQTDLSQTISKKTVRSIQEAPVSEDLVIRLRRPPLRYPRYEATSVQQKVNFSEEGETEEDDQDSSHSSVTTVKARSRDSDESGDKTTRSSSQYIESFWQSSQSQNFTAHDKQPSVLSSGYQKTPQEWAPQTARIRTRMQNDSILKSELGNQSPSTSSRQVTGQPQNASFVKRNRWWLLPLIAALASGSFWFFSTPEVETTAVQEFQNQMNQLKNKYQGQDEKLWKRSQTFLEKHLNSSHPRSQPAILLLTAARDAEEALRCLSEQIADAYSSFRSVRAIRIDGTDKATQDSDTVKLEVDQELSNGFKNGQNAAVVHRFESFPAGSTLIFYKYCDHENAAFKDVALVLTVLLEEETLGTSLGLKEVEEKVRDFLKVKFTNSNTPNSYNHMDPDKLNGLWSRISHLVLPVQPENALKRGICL
Sequence of Alpha-bungarotoxin (Bungarus multicinctus) (P60615 whole entry, looked up): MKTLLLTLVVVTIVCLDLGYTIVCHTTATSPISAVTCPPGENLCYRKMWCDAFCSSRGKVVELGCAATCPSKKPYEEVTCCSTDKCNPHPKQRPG
Sequence of Left-right determination factor 2 (Homo sapiens) (O00292 whole entry, looked up): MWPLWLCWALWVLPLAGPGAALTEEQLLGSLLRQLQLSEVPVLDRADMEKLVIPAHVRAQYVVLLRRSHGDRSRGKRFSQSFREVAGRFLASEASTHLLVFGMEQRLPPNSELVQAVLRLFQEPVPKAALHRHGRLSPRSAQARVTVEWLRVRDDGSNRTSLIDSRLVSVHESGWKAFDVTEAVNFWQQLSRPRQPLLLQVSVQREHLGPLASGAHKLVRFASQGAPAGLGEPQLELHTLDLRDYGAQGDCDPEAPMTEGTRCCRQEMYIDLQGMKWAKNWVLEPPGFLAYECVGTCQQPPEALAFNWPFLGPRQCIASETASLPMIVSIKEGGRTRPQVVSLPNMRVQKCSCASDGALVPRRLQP
Sequence of Fibroblast growth factor 10 (Homo sapiens) (O15520 whole entry, looked up): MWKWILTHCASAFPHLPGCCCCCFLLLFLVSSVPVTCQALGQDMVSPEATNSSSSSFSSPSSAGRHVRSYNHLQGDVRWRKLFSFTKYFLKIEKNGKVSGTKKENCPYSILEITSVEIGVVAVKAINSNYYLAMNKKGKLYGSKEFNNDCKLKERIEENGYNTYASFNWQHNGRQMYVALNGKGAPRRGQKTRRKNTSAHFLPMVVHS
Sequence of Follistatin-related protein 3 (Homo sapiens) (O95633 whole entry, looked up): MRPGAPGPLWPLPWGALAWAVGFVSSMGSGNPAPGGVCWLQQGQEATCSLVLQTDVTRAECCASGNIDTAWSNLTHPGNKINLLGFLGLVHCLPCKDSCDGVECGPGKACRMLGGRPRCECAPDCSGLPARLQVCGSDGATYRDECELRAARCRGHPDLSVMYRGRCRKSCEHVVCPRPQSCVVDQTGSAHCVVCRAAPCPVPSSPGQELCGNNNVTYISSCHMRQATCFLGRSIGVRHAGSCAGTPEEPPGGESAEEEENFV

Turning to `O=C1C[C@@](C(=O)NC2CC2)(c2ccc([N+](=O)[O-])cc2)[C@@H](c2ccc(CO)cc2)N1CC12CC3CC(CC(C3)C1)C2`, the composite z-score in assay [1] was 1.3; in assay [2] it was -0.0801; in assay [3], 0.782; in assay [5], 0.474; in assay [6] it was 0.612; in [7], 0.1. Moreover, the composite z-score in assay [8] is 0.925; in assay [9] it was 0.253; in assay [10], 0.571; in assay [11] it was 0.869; in assay [13], -0.523; in assay [14], 0.557. In addition, the composite z-score in assay [15] was -0.0787; in [16], -0.0751; in assay [17] it was -0.147; in assay [18], 0.11; in assay [19], 0.471; in assay [20], 0.601. The z-score in [4] was -1.42 (inactive); in assay [12], -2.39.
For the compound `CC1=C2[C@@H](CCc3ccccc3)OB(O)C[C@@H]2n2c(=O)n(-c3ccccc3)c(=O)n2C1`, the composite z-score is 0.897 in assay [1]; -0.0992 in [2]; -0.339 in assay [3]; 0.355 in assay [5]; 0.255 in assay [6]; 0.249 in assay [7]. The composite z-score in [8] was found to be 0.894; in [9] it was 0.565; in assay [10] it was 0.421; in [11] it was 0.352; in assay [13], 0.664; in [14] it was 0.177. For the same compound, the composite z-score was -0.878 in assay [15]; -0.096 in assay [16]; 0.133 in assay [17]; -0.198 in assay [18]; 0.543 in [19]; -0.027 in assay [20]. For the same compound, the figures for the z-score in assay [4] and in [12] were 0.72 (inactive) and -1.23, respectively.
In the case of `C[C@]1(C(=O)NCc2ccccc2)c2ccccc2C(=O)N(Cc2ccc(OC(F)(F)F)cc2)[C@H]1c1ccc(CO)cc1`, the composite z-score in assay [1] was 0.0162; in [2] it was -0.098; in assay [3], 0.663; in assay [5], 0.0259; in [6], 0.0034; in [7] it was -0.535. Moreover, the composite z-score in assay [8] is 0.115; in assay [9], -0.393; in assay [10], 0.0615; in assay [11] it was 1.39; in assay [13] it was -0.579; in assay [14], -0.119. The composite z-score was 0.122 in assay [15]; -0.0882 in assay [16]; -0.304 in assay [17]; -0.381 in [18]; 0.696 in assay [19]; -0.141 in assay [20]. Also, the values for the z-score in assay [4] and in assay [12] were -0.557 (inactive) and 0.0711, respectively.
For the compound `C#CCN(C(/C=C/c1ccccc1)CO)C(C(=O)O)c1ccccc1` (stereo not given), the composite z-score in [1] is -0.211; in assay [2] it was -0.285; in assay [3] it was -0.447; in assay [5], 0.0698; in assay [6], -0.953; in assay [7], -0.0139. Further, the composite z-score is -0.435 in assay [8]; 0.122 in assay [9]; -0.99 in [10]; -0.943 in assay [11]; 0.111 in assay [13]; -0.238 in assay [14]. Further, the composite z-score in [15] was -0.707; in assay [16], -0.0981; in assay [17], -0.2; in [18] it was -0.242; in assay [19], -0.58; in assay [20] it was 0.127. The values for the z-score in assay [4] and in assay [12] were -1.89 (inactive) and -0.206, respectively.
Turning to `C[C@]1(C(=O)NCc2ccccc2)c2ccccc2C(=O)N(Cc2cc(F)cc(C(F)(F)F)c2)[C@H]1c1ccc(CO)cc1`, the composite z-score in [1] is 0.876; in assay [2] it was 0.214; in assay [3], 0.637; in [5] it was -0.384; in assay [6] it was -0.422; in assay [7], -0.505. In addition, the composite z-score in [8] was -1.45; in [9] it was -1.21; in assay [10], -0.185; in assay [11], 0.376; in assay [13], -1.57; in assay [14], -0.595. Moreover, the composite z-score is 0.173 in [15]; -0.0685 in [16]; 0.0469 in [17]; -0.427 in assay [18]; -0.168 in assay [19]; 0.0471 in [20]. Also, the z-score in assay [4] was -0.102 (inactive); in assay [12] it was -0.44.
